About 83,000 compounds went through this panel and 20% of them were active in at least one assay; those are over-represented in the sample as a whole.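 Cell lines were cultured in 96-well plates, exposed to a single compound concentration, and assessed for percent growth 48 hours later.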 A number with no mark means an inactive call. Active and inactive are the calls of the source. Rule for the calls: active = growth percent below 10; inactive = the rest.
System: MDA-MB-468 breast
Test: NCI-60 one-dose screen, 48 h (100 = growth as untreated, 0 = no growth, -100 = all killed)
Conditions: 10 µM unless noted

| SMILES | growth |
| --- | --- |
| Nc1ccc(SSc2ccc(N)cc2)cc1 | 101% |
| CCN(CC)CCOc1ccc(-c2c(-c3ccccc3)c(=O)oc3ccccc23)cc1 | 72.9% |
| COC(=O)C(Cc1cn(C(C)=O)c2ccccc12)P(=O)(OC)OC (stereo not drawn) | 101% |
| CCOC(=O)N1C/C(=C/c2ccc(OC)cc2)C(=O)/C(=C/c2ccc(OC)cc2)C1 | -28.9% (active) |
| CCOC(=O)c1cc(/C=C/c2cccc(Cl)c2)on1 | 60.3% |
| CCO/C=N/C1=C(C#N)C(c2ccc(OC)cc2)c2sc3c(CC)cccc3c2O1 (stereo not drawn) | -21.1% (active) |
| Cc1c(Cl)cccc1NC(=O)CCCl | 108% |
| CO[C@H]1/C=C/O[C@@]2(C)Oc3c(C)c(O)c4c(O)c(c(/C=N/N5C(C)CN(Cc6ccccc6)CC5C)c(O)c4c3C2=O)NC(=O)/C(C)=C\C=C\[C@H](C)[C@H](O)[C@@H](C)[C@@H](O)[C@@H](C)[C@H](OC(C)=O)[C@@H]1C (stereo partly drawn) | 65.1% |
| COC1CCC(N2C(=O)CNc3ncc(-c4ccc(C(C)(C)O)nc4)nc32)CC1 (stereo not drawn) | -25.2% (active) |
| COc1cc(/C=C\c2cc(/C=C\c3ccc(O)c(OC)c3)n(C(=O)COc3ccc(Cl)cc3Cl)n2)ccc1O | 12.5% |
| CC(=O)n1c(-c2ccc(Cl)cc2)nc2c(c1=O)C(c1ccc(Cl)cc1)c1sc3c(Cl)cccc3c1O2 (stereo not drawn) | 5.06% (active) |
| O=S(=O)(NCCCNc1nccc(-c2[nH]c(-c3ccccc3)nc2-c2ccc(F)c(O)c2)n1)c1cccc2ccccc12 | 48.8% |
| Cc1ccc(NC(=O)/C=C/c2ccccc2)c(C(N)=O)c1 | 22.5% |
| COc1cc(/C=C/c2cc(/C=C/c3ccc(O)c(OC)c3)n(C(=O)Nc3ccc(C)cc3C)n2)ccc1O | -30.3% (active) |
| Cc1ccc(-c2nc(C(Cl)Cl)nc3cc(-c4ccccc4)nn23)cc1 | -54.2% (active) |
| Nc1c(C(=O)Nc2ccccn2)sc2nc3c(cc12)C(=O)CCC3 | 7.45% (active) |
| COc1ccc(NC(=O)/C=C/c2ccc(Cl)c(Cl)c2)cn1 | 69.5% |
| Cc1nc2sc(C(=O)Nc3cccc4ccccc34)c(N)c2cc1C(=O)c1ccccc1 | 5.45% (active) |
| O=C(c1ccc(O)cc1)C1[C@H](c2ccc(Cl)cc2)[C@@H](c2ccccc2)NC12C(=O)Nc1ccc(Cl)cc12 (stereo partly drawn) | 39.4% |
| Cc1ccc(C=C2C(=O)NC(=O)NC2=O)cc1 | 108% |
| COc1cccc(C2=NN3C(C2)c2cc(Br)cc(OC)c2OC32CCN(Cc3ccccc3)CC2)c1 (stereo not drawn) | 96.4% |
| CCOC(=O)CSCCC#N | 109% |
| ClC1=NC(Cl)C(Cl)=N/C1=N\c1ncn[nH]1 (stereo not drawn) | -61.6% (active) |
| Cc1cc2nc3cc(C)c(N)cc3[n+](-c3ccccc3)c2cc1N | 2.5% (active) |
| Cc1ccc2c(n1)C(=O)C(Br)=C(C1CCCC1)C2=O | 95.2% |
| OCCNc1nc(Nc2ccc(C3=NN(c4cc(Cl)cc(Cl)c4)C(c4ccc(C(F)(F)F)cc4)C3)cc2)nc(N2CCOCC2)n1 (stereo not drawn) | 66.7% |
| COc1ccc(Cn2c(Br)c3c(c2-c2cc(OC)c(OC)c(OC)c2)CCc2sc(NC(C)=O)nc2-3)cc1 | 22.8% |
| COc1cc(/C=C/C(=O)c2ccc(Nc3ncnc4cc(OC)c(OC)cc34)cc2)cc(OC)c1 | 101% |

Reference: PubChem BioAssay (NCI)
